{"source": "PubChem BioAssay (Tox21)", "note": "Records with an inconclusive call do not appear. A number with no mark means an inactive call. Calls of active or inactive are those of the source. Calls come from the whole dose curve. % is set by controls: 0 for no effect and ±100 for the full control effect."}
{"target": "5-hydroxytryptamine receptor 2A (Homo sapiens) (UniProt P28223)", "sequence (P28223 whole entry, looked up)": "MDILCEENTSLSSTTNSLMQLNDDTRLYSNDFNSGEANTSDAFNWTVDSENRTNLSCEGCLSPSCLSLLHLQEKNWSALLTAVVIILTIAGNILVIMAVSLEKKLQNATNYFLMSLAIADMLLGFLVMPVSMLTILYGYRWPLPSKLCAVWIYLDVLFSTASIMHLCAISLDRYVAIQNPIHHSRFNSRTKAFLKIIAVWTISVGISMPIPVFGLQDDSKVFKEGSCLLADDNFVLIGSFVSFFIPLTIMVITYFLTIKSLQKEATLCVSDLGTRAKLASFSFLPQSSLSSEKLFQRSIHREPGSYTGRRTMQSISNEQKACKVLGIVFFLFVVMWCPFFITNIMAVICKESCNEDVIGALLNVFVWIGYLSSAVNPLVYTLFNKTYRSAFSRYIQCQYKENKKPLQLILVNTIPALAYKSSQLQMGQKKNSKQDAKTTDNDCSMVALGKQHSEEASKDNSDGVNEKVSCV", "test": "5-hydroxytryptamine receptor 2A (HTR2A) small molecule agonists, cell-based qHTS assay (AID 1963587); note: nearly all actives have a fitted effect of over 30% in size", "conditions": "HTR2A-CHO cells, calcium flux fluorescence, agonist mode; series mostly up to 76.8 µM; activation: at the top concentration", "excerpt": "National Center for Advancing Translational Sciences [NCATS]\nDivision of Preclinical Innovation [DPI]\nU.S. Environmental Protection Agency [EPA]\nNational Institutes of Environmental Health Sciences [NIEHS]\nNational Toxicology Program [NTP]\nU.S. Food and Drug Administration [FDA]\nThe HTR2A receptor is a subtype of the 5-HT2 receptor that belongs to the serotonin receptor family and is a G protein-coupled receptor (GPCR). The HTR2A-CHO cell line stably expressing human 5-hydroxytryptamine receptor 2A (HTR2A) can be used for screening agonists of interactions between 5-HT2 and its ligands. The HTR2A-CHO calcium flux assay is a homogeneous fluorescence-based assay for detecting the intracellular calcium level using FDSS kinetic plate reader system.\nHTR2A-CHO cells were dispensed at 2000 cells/3uL/well in 1536-well black-clear bottom plates using a Multidrop Dispenser. After the assay plates were incubated at a 37 C/5% CO2 incubator for 18 h, 3 uL of Dye Loading Buffer was transferred to the assay plate by a Flying Reagent Dispenser. The assay plates were incubated at 37 C for 1h. For agonist mode, 23 nL of compounds dissolved in DMSO, positive controls or DMSO only was transferred to the assay plate by a pin tool. The fluorescence intensity in the plates was measured using FDSS 7000EX kinetic plate reader for 2 min at 1 sec intervals."}
{"smiles": "O=C1[C@@H]2[C@H]3CC[C@H](C3)[C@@H]2C(=O)N1CCCCN1CCN(c2ncccn2)CC1", "activation": "-9.5% [at 35.6 µM]"}
{"smiles": "O=C1OC(=O)c2cc(Oc3ccc4c(c3)C(=O)OC4=O)ccc21", "activation": "0.0656%"}
{"smiles": "CC[N+](CC)(CC(=O)Nc1c(C)cccc1C)Cc1ccccc1", "note": "(tested in a mixture with another compound)", "activation": "3.98% [at 35.6 µM]"}
{"smiles": "O=C1OC(=O)c2cc(-c3ccc4c(c3)C(=O)OC4=O)ccc21", "activation": "-4.16%"}
{"smiles": "Cc1nc(-c2ccccn2)ncc1C(=O)Nn1cc(C)c2cc(F)ccc21", "activation": "-2.13%"}
{"smiles": "CC(=O)Nc1ccc(OCCOCCOc2ccc(NC(C)=O)cc2)cc1", "activation": "-0.53% [at 35.6 µM]"}
{"smiles": "Oc1ccc2c(c1)Cc1ccccc1-2", "activation": "-15.9%"}
{"smiles": "CC(C)(C)C1CCC(CC2=C(O)c3ccccc3C(=O)C2=O)CC1", "note": "(stereo not given)", "activation": "0.0595% [at 35.6 µM]"}
{"smiles": "Cc1nc2c([nH]1)c(=O)n(C)c(=O)n2Cc1ccco1", "activation": "-1.77% [at 35.6 µM]"}
{"smiles": "CCc1nn(CCCN2CCN(c3cccc(Cl)c3)CC2)c(=O)n1CCOc1ccccc1", "activation": "2.73% [at 35.6 µM]"}
{"smiles": "CCN(CC)C(=O)c1ccc(O)c(OC)c1", "activation": "0.765% [at 35.6 µM]"}
{"smiles": "C=Cc1c(C)c2cc3[nH]c(cc4nc(cc5nc(cc1[nH]2)C(C)=C5CCC(=O)O)C(CCC(=O)O)=C4C)c(C)c3C=C", "activation": "0.532% [at 35.6 µM]"}
{"smiles": "O=C1NC2CCCCN2C12CCN(CCCN1c3ccccc3CCc3ccc(Cl)cc31)CC2", "note": "(stereo not given)", "activation": "10.5% [at 35.6 µM]"}
{"smiles": "CC(C)=CC(C)(C)C", "activation": "4.84%"}
{"smiles": "CCCCCCCCCCl", "activation": "0.746%"}
{"smiles": "C#Cc1cccc(Nc2ncnc3cc(OCCOC)c(OCCOC)cc23)c1", "activation": "-5.77% [at 35.6 µM]"}
{"smiles": "Nc1nc2ccccc2n1Cc1ccc(F)cc1", "activation": "-0.4% [at 35.6 µM]"}
{"smiles": "COc1ccc(S(=O)(=O)N2C(=O)[C@@](c3ccccc3OC)(N3C[C@H](O)C[C@H]3C(=O)N(C)C)c3cc(Cl)ccc32)c(OC)c1", "activation": "13.2%"}
{"smiles": "C=CCCC(=O)O", "activation": "-0.354%"}
{"smiles": "O=C1c2ccccc2C(=O)c2c(Cl)cccc21", "activation": "-3.84% [at 35.6 µM]"}
{"smiles": "NC(=O)c1ccccc1C(N)=O", "activation": "7.6%"}
{"smiles": "CCc1ccc2c(c1)C(=O)c1ccccc1C2=O", "activation": "-3.12%"}
{"smiles": "Cc1c(N)c(=O)n(-c2ccccc2)n1C", "activation": "-2.13% [at 35.6 µM]"}
{"smiles": "CCC(C)N", "note": "(stereo not given)", "activation": "2.49%"}
{"smiles": "CC(=O)Oc1ccc(C(=C2CCCCC2)c2ccc(OC(C)=O)cc2)cc1", "activation": "-3.08% [at 35.6 µM]"}
{"smiles": "O=S(=O)(O)c1cc(S(=O)(=O)O)c2c(N=Nc3ccccc3)c(O)ccc2c1", "Potency": "inactive"}
{"smiles": "CC(CN(CCN(CC(C)OCCO)CC(C)OCCO)CC(C)OCCO)OCCO", "note": "(stereo not given)", "activation": "3.46%"}
{"smiles": "C=C(C)C(=O)OC", "activation": "0.123%"}
{"smiles": "COc1ccccc1OCC1CNC(=O)O1", "note": "(stereo not given)", "activation": "1.32% [at 35.6 µM]"}
{"smiles": "Cc1cc(=O)oc2cc(N(C)C)ccc12", "activation": "-2.51%"}
{"smiles": "C=C(C)C(=O)OCCOCCOC(=O)C(=C)C", "activation": "-2.69%"}
{"smiles": "CC[C@@]1(c2ccccc2)NC(=O)N(C)C1=O", "activation": "-1.93% [at 35.6 µM]"}
{"smiles": "CC(C)COC(=O)c1ccc(O)cc1", "activation": "-1.1%"}
{"smiles": "COc1cc(Cl)c(OC)cc1N", "activation": "0.209%"}
{"smiles": "CCc1ccc(C(c2ccc(CC)cc2)C(Cl)Cl)cc1", "Potency": "inactive"}
{"smiles": "Nc1ccc(N=Nc2ccc(N)cc2)cc1", "activation": "-1.58% [at 35.6 µM]"}
{"smiles": "N#CCCN(CCO)CCO", "activation": "0.447%"}
{"smiles": "CCCCC/C=C\\C/C=C\\CCCCCCCC(=O)NC(C)c1ccccc1", "note": "(stereo not given)", "activation": "-4.79% [at 35.6 µM]"}
{"smiles": "C=C/C=C/C=C/CCCCC", "activation": "-2.6% [at 15.9 µM]"}
{"smiles": "C=CC(=O)Nc1cc2c(Nc3ccc(F)c(Cl)c3)ncnc2cc1OCCCN1CCOCC1", "activation": "-9.4% [at 35.6 µM]"}
